# Unmarked numbers belong to inactive results.
# What was measured:
# Assay in all cases: log2 ratio of Biotin-Ahx-Ub-VS probe labelling (fragment/DMSO); higher = less target engagement (more negative = stronger competition), active = hit call of the paper (q ≤ 0.05, log2 ratio ≤ -1)
# Conditions in all cases: compound concentration: 200 uM; treatment time: 3 h
# [1] = target: T1, OTUD6B (UniProt Q8N6M0)
# T1 sequence (whole entry): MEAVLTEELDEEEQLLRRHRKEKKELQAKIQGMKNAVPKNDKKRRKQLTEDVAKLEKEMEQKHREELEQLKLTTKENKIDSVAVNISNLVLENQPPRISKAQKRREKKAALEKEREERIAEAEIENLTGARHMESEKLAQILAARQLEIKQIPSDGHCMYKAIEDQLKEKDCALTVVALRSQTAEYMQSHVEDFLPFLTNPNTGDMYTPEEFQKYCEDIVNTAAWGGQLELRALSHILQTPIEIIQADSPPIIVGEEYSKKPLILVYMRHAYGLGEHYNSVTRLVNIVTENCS
# Summary of the method: (§1)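 Labelled DUBs were enriched with NeutrAvidin, digested with LysC and trypsin, and run by diaPASEF LC-MS/MS. The labelling used Biotin-Ahx-Ub-VS at 0.5 µM final for 1 h on HEK293T lysate (495 µg per sample) previously treated in triplicate with fragment at 200 µM or vehicle for 3 h. Values are average log2 fragment/vehicle ratios by unpaired t-test on global-median-normalised Spectronaut quantities of proteins with ≥2 unique peptides.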
# [2] = target: T2, OTUD7B (UniProt Q6GQQ9)
# T2 sequence (whole entry): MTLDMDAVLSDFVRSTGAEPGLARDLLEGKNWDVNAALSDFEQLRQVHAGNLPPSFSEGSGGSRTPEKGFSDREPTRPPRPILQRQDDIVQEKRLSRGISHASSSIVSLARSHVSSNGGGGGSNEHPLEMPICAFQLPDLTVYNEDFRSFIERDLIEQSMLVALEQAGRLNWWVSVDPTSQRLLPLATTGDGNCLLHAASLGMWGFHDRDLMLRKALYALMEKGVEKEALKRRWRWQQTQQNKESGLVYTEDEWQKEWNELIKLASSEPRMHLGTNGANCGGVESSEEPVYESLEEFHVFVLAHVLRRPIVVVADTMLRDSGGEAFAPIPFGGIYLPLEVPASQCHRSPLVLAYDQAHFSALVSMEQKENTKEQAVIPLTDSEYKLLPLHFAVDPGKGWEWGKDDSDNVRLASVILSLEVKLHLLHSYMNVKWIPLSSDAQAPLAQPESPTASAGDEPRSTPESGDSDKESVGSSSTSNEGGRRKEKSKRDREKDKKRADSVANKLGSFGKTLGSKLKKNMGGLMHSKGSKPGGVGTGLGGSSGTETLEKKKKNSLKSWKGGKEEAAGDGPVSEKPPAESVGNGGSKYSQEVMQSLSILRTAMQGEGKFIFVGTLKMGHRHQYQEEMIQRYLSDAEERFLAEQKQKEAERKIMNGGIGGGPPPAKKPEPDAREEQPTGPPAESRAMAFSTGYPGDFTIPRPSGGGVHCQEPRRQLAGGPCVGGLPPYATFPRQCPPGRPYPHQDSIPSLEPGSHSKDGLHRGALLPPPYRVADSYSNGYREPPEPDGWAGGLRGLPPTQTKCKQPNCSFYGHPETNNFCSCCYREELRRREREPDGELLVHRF
# Summary of the method: as §1
# [3] = target: PRPF8 (UniProt Q6P2Q9)
# Summary of the method: as §1
# [4] = target: T3, PSMD7 (UniProt P51665)
# T3 sequence (whole entry): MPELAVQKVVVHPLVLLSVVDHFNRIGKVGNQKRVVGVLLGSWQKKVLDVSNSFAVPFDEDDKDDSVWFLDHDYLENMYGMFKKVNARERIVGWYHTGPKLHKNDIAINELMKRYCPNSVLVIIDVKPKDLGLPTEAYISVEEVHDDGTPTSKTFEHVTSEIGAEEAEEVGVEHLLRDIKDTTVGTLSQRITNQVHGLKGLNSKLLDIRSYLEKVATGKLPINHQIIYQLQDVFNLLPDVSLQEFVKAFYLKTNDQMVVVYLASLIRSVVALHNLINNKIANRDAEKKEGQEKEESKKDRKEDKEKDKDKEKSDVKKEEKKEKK
# Summary of the method: as §1
# [5] = target: UCHL1 (UniProt P09936)
# Chain of UCHL1 (P09936 whole entry, looked up): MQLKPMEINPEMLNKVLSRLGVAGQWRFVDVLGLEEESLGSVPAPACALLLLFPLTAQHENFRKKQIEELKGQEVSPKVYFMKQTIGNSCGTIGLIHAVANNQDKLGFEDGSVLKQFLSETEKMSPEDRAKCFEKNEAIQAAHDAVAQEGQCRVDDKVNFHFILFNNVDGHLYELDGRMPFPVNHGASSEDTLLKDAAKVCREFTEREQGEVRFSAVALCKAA
# Summary of the method: as §1
# [6] = target: T4, UCHL3 (UniProt P15374)
# T4 sequence (whole entry): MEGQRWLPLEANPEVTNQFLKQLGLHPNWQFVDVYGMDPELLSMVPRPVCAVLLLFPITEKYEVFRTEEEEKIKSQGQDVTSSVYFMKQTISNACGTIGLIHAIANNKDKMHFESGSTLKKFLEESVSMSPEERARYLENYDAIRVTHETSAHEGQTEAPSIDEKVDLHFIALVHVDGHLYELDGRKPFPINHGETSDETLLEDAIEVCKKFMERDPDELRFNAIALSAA
# Summary of the method: as §1
# [7] = target: T5, UCHL5 (UniProt Q9Y5K5)
# T5 sequence (whole entry): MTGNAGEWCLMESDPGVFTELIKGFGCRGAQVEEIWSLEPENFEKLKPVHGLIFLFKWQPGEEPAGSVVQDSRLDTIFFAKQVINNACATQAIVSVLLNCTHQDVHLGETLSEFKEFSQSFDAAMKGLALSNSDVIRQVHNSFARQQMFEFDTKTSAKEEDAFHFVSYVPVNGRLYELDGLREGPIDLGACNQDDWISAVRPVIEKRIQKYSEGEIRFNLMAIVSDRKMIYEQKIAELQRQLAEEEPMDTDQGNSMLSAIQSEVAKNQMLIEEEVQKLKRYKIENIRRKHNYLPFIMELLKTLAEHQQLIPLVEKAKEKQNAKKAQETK
# Summary of the method: as §1
# [8] = target: USP10 (UniProt Q14694)
# Chain of USP10 (Q14694 whole entry): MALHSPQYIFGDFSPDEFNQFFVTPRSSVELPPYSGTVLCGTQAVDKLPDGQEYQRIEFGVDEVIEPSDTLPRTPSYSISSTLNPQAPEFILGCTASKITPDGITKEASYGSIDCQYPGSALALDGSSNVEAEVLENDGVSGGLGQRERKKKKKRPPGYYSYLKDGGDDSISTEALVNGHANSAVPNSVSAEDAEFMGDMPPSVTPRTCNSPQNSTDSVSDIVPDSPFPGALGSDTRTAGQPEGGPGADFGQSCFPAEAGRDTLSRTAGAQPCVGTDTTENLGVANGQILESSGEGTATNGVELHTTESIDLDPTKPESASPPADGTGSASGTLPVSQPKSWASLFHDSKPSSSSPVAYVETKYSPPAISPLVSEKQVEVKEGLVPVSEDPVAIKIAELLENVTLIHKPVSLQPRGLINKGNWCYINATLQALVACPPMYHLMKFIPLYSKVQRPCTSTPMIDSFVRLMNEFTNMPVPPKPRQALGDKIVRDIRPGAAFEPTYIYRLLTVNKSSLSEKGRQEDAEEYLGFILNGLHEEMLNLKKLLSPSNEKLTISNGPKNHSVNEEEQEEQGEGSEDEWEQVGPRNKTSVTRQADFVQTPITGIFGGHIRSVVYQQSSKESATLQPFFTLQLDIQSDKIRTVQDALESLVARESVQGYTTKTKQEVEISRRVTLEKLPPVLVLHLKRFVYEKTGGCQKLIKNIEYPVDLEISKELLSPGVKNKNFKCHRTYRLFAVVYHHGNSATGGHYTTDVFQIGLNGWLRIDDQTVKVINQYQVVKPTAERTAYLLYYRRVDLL
# Summary of the method: as §1
# [9] = target: T6, USP15 (UniProt Q9Y4E8)
# T6 sequence (whole entry): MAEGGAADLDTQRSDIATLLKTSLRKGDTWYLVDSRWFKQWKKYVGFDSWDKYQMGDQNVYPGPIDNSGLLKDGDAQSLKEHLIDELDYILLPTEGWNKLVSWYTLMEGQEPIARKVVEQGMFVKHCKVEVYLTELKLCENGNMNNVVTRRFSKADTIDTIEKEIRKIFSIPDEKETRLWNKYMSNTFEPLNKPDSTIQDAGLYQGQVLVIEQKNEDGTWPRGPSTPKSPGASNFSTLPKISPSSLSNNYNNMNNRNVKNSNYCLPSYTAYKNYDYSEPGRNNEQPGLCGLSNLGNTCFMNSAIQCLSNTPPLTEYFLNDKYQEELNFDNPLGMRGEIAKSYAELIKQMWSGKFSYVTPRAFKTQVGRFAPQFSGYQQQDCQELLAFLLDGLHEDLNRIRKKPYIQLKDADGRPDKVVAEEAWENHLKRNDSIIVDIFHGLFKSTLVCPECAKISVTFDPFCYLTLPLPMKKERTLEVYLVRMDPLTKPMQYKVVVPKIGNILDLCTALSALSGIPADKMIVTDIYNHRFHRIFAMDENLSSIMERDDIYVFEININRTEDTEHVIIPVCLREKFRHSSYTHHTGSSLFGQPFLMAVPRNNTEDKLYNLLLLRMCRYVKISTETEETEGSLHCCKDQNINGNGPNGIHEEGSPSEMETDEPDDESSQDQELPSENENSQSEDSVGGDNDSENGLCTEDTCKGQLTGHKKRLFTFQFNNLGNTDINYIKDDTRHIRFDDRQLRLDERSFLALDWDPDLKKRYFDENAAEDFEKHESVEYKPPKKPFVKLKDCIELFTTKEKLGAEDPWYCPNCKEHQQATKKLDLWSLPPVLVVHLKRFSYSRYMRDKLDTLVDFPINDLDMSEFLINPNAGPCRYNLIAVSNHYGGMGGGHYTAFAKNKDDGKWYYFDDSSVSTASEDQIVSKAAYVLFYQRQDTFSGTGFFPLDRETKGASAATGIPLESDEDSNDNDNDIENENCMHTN
# Summary of the method: as §1
smiles,measurement,setting,value
O=C(CCl)NC1CCCCNC1=O (centres undefined),log2 ratio of Biotin-Ahx-Ub-VS probe labelling,[1],-0.522
same,log2 ratio of Biotin-Ahx-Ub-VS probe labelling,[2],-0.212
same,log2 ratio of Biotin-Ahx-Ub-VS probe labelling,[3],-0.0633
same,log2 ratio of Biotin-Ahx-Ub-VS probe labelling,[4],-0.0971
same,log2 ratio of Biotin-Ahx-Ub-VS probe labelling,[5],-1.46 (active)
same,log2 ratio of Biotin-Ahx-Ub-VS probe labelling,[6],0.241
same,log2 ratio of Biotin-Ahx-Ub-VS probe labelling,[7],-0.137
same,log2 ratio of Biotin-Ahx-Ub-VS probe labelling,[8],-0.269
same,log2 ratio of Biotin-Ahx-Ub-VS probe labelling,[9],-0.252
